This note sets out measurements from PubChem BioAssay (NCI).

Several values for one entry are separate records, joined by “and”; a condition that tells them apart may be missing. Equal entries are not always repeated. This is part of a sample that, as a whole, favours compounds with a hit. Of some 83,000 tested, about 20% had one in any assay.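 48-hour exposure, single concentration, 96-well plates; percent growth endpoint where 0 means no net growth. Active: below 10.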 Values without a mark were called inactive. Activity calls are given as the source filed them.

The subject of the test is MDA-MB-468 breast. The experiment in a line: NCI-60 one-dose screen, 48 h (100 = growth as untreated, 0 = no growth, -100 = all killed). As to conditions: 10 µM unless noted.
For `CC1(C)CC[C@]2(C(=O)NCCCCCCN(CCCN)CCCN)CC[C@]3(C)C(=CC[C@@H]4[C@@]5(C)CC[C@H](O)C(C)(C)[C@@H]5CC[C@]43C)[C@@H]2C1`, the growth is 98.6%. Regarding `CNc1ccc(Nc2ccc(S(=O)(=O)O)cc2)c2c1C(=O)c1ccccc1C2=O`, the growth was 98.6%. For `CCCCCCCCCCCC1=NC(C)(C)CN1CCO`, the growth was 15%. Take `CCOC(=O)c1ccc2n1CCCc1cnc(NC(C)=O)nc1-2`: the growth is 96.1%. Take `COc1ccc(N(c2nc(-c3ccc([N+](=O)[O-])cc3)cs2)C(C)C)cc1`: the growth was 20.4%. With `CCN(CC)c1ccc(/C=C(\C#N)c2cc3ccccc3[nH]2)cc1`, the growth was 47.3%.

Take `N=C(N=C(N)N)N1CCOCC1`: the growth was 100% and 101%. With `CCOC(=O)C1=C(N)Oc2c(sc3c(CC)cccc23)C1c1ccc(F)cc1` (stereo not given), the growth was 46.1%. Under `O=C(C[P+](c1ccccc1)(c1ccccc1)c1ccccc1)C[P+](c1ccccc1)(c1ccccc1)c1ccccc1` stands -33.8% (active); under `COc1ccc2c(c1)CCc1c-2n[nH]c1-c1[nH]nc2c1CCc1cc(OC)ccc1-2`, -6.6% (active); under `Cc1ccc(-c2nc(/C=N/Nc3cc(C)nc4ccc(Cl)cc34)c(C)o2)cc1`, -76% (active). `CC1(C)[C@@H](O[C@@H]2OC[C@@H](O[C@@H]3O[C@H](CO)[C@@H](O)[C@H](O)[C@H]3O[C@@H]3OC[C@@H](O)[C@H](O)[C@H]3O)[C@H](O)[C@H]2O[C@@H]2O[C@H](CO)[C@@H](O)[C@H](O)[C@H]2O)CC[C@]2(C)[C@H]3CC[C@]45OC[C@@]6(CC[C@](C)(C=O)C[C@H]64)[C@H](O)C[C@@]5(C)[C@]3(C)CC[C@@H]12`: the growth was -71.2% (active).

On to `COc1cc(-c2nnc(-c3c(-c4ccc(F)cc4)nc4ccccn34)o2)cc(OC)c1OC`, for which the growth is 99.4%. On to `CCOc1ccc(NC(=O)Nc2cc(C(C)C)ccc2C)cc1`, for which the growth was 114%. Under `CCN(CC)CCCCCCCNc1c2ccc(Cl)cc2nc2ccc(OC)cc12` stands -86.6% (active); under `CCCCN(CCCC)c1ccc(C(=N)c2ccc(N(CCCC)CCCC)cc2)cc1`, -92.9% (active).

Consider `O=C(N/N=C/c1ccc(F)cc1)c1[nH]c2ccc(I)cc2c1-c1ccccc1`, for which the growth was 17.8%. Under `O=C(CNc1c(Cl)cccc1Cl)Nc1ccc(-c2nc3ccccc3s2)cc1` stands -7.4% (active). On to `O=C(CSc1nc2sc3c(c2c(=O)n1-c1ccc(Cl)cc1)CCCC3)NNC(=O)Nc1cccc(C(F)(F)F)c1`, for which the growth was 8.29% (active). As to `CC(=O)C1=NN(c2ccc(Cl)cc2)C(=O)CN1C`, the growth was 102%. Take `CCCCCCCCCCCCCCCCNC(=S)N/N=C/c1ccc(OC)cc1`: the growth was 108%. With `Cc1cc(N/N=C/c2nc(-c3ccc(Cl)cc3)oc2C)c2cc(Br)ccc2n1`, the growth is -36.6% (active).

In the case of `Cc1ccc(C)c(/C=C2\CN(C(=O)OC(C)(C)C)C/C(=C\c3cc(C)ccc3C)C2=O)c1`, the growth was 57.3%. For `COc1ccc(/C=C/c2cccc[n+]2C)cc1`, the growth is 73.8%. Consider `COc1ccc(C(=O)C(CN(C)C)CN(C)C)cc1`, for which the growth was -66.4% (active).

Consider `CCN(CC)CCCNc1cccc2c(C)cc(OC)nc12`, for which the growth was 74.8%. Under `O=C(NCCCl)c1cc(Cl)cc(Cl)c1` stands 108%; under `Cc1ccc(Cc2ccc(C)cc2)cc1`, 96.8%; under `NC(=S)N1N=C(c2ccc(Cl)cc2)CC1c1cc2ccccc2[nH]c1=O` (stereo not given), 111%.

As for `Nc1nc(N)c2c(n1)NC(c1ccc(Cl)cc1)CC(c1cccc(Nc3ccncc3)c1)=N2` (stereo not given), the growth is 57.4%. The result for `COc1nc2c(cc1S(=O)(=O)c1ccccc1)CCc1c-2cnn1Cc1ccccc1` reads 45.7%. With `CC(=O)N(CCCCCCN(C(C)=O)C(C)=O)C(C)=O`, the growth was 99.2% [100 µM]. As for `COC(=O)/C(CCC=C(C)C)=C1\[C@@H](OC(C)=O)C[C@@]2(C)[C@H]1C[C@@H](O)[C@H]1[C@@]3(C)CC[C@H](NCCCNCCCCNCCCN)[C@@H](C)[C@@H]3CC[C@@]12C`, the growth is 78.5%. Under `COc1ccc(/C=N/NC(=O)Cn2nnc3ccccc32)cc1` stands 103%. The result for `COc1ccccc1/C=C/C(=O)CCC(=O)O` reads 124%; that for `COc1ccc(-n2sc(=O)n(Cc3ccc(COC(=O)C(C)c4ccc(CC(C)C)cc4)cc3)c2=O)cc1` (stereo not given), -46.1% (active); that for `C[n+]1cc2cc3c(cc2c2ccccc21)OCO3`, -21.2% (active). On to `O=S(=O)(O)c1ccc2cc(O)ccc2c1`, for which the growth was 101%.

On to `Cn1cnc([N+](=O)[O-])c1/C=C1\Oc2ccc(Cl)cc2C1=O`, for which the growth was 79.8%.

As to `NCCCNc1nc2ccccc2c2c(=O)c3cccc(F)c3sc12`, the growth is -11.3% (active).
